Results filed as inconclusive are left out. Entries that show only a call come without a potency. The source made the active and inactive calls. Unless noted, the call rests on the fitted dose curve; in most records, active means well fitted curve in the direction sought with a large enough effect; inconclusive means small, poorly fitted or top-dose-only effect, or another doubt; inactive means no such curve, though single readings can be large; an effect the other way counts as inactive or inconclusive.
tested on: not listed separately; assay: S16 Schwann cell PMP22 intronic element beta-lactamase assay (AID 624044; calls by dose curve; further: nearly all actives have a fitted effect of over 15% in size; further: potency means the concentration at half of the fitted maximal effect); conditions: S16 rat Schwann cells, PMP22 element beta-lactamase FRET, 24 h; series mostly up to 38.3 µM
Method in brief: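 Rat S16 Schwann cells with beta-Lac driven by a PMP22 intronic element, compound-treated 24 h at 37 °C. LiveBLAzer FRET B/G read: 460 nm normalized to potassium clavulanate vs DMSO; 535 nm FRET as viability; concentration-effect curves classified.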

Compound	Potency
Nc1nc2c(c(=O)[nH]1)N(C=O)[C@H](CNc1ccc(C(=O)N[C@@H](CCC(=O)O)C(=O)O)cc1)CN2	inactive
OCC(O)C(O)C(O)CO (configuration not stated)	inactive
COc1ccc2c(c1OC)C(=O)OC2[C@H]1c2c(cc3c(c2OC)OCO3)CCN1C (some centres not stated)	inactive
COc1ccc([C@@H]2CNC(=O)C2)cc1OC1CCCC1	inactive
CCCCCCCCCCCC(CC1OC(=O)C1CCCCCC)OC(=O)C(CC(C)C)NC=O (configuration not stated)	12.6 µM (active)

biological target: Glutaminase kidney isoform, mitochondrial (Homo sapiens) (UniProt O94925); assay: qHTS for Inhibitors of Glutaminase (GLS): LOPAC Validation (AID 624146); conditions: glutaminase enzyme activity inhibition; series mostly up to 46.1 µM;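 further: glutamate product detected by oxidase and peroxidase coupled Amplex red fluorescence gain; nearly all actives have a fitted effect of over 60% in size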
Sequence (O94925 whole entry, looked up, canonical isoform): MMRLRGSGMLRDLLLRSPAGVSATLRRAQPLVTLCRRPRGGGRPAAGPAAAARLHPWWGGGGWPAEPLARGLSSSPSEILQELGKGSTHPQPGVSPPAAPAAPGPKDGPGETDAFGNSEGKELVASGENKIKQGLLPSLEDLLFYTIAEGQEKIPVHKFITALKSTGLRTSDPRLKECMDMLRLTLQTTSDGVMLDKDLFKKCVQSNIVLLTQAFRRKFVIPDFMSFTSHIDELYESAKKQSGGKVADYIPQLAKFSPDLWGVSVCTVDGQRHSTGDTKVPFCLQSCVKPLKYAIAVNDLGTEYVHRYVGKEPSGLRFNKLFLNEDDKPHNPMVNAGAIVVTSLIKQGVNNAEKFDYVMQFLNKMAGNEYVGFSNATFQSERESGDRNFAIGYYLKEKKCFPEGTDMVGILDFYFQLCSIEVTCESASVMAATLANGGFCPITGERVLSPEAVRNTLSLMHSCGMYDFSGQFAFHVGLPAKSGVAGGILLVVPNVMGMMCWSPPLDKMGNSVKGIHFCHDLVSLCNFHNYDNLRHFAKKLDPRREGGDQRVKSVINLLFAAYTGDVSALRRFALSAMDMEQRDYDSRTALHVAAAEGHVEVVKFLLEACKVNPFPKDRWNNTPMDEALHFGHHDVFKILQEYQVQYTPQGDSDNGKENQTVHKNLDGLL
Method in brief: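 Read-out is an Amplex red fluorescence increase coupled through glutamate oxidase and HRP, measured before and after 30 min room-temperature incubation. hKGA is in 45 mM KH2PO4 (pH 8.2) with 0.02% Tween-20; glutamine added as 1mM solution.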

Compound	outcome
O=c1[nH]c(=O)n([C@H]2C[C@@H](O)[C@@H](CO)O2)cc1C=CBr	inactive
CN[C@H](CC(C)C)C(=O)N[C@H]1C(=O)N[C@@H](CC(N)=O)C(=O)N[C@@H]2C(=O)N[C@H]3C(=O)N[C@H](C(=O)N[C@H](C(=O)O)c4cc(O)cc(O)c4-c4cc3ccc4O)[C@H](O)c3ccc(c(Cl)c3)Oc3cc2cc(c3O[C@@H]2O[C@H](CO)[C@@H](O)[C@H](O)[C@@H]2O[C@H]2C[C@](C)(N)[C@H](O)[C@H](C)O2)Oc2ccc(cc2Cl)[C@H]1O	inactive
COc1ccc2cc([S+]([O-])Cc3ncc(C)c(OC)c3C)nc2c1	inactive

tested on: not listed separately; assay: qHTS of Trypanosoma Brucei Inhibitors: LOPAC Validation (AID 624147); conditions: purified enzyme assay, luminescence, 45 min; series mostly up to 57.5 µM
From the text: Members of the Trypanosomatidae family of parasitic protozoans cause a spectrum of diseases throughout the tropical and subtropical world. Sleeping sickness, caused by two subspecies of Trypanosoma brucei, is endemic to areas of sub-Saharan Africa, while Chagas' disease, a manifestation of Trypanosoma cruzi infection, is prevalent throughout Central and South America. In addition, many species of Leishmania are responsible for a range of cutaneous and visceral diseases, causing ulcers, destructive lesions and kalaazar, a lethal infection of the viscera. These diseases cause severe public health and economic burdens on populations that are often already caught in a tragic cycle of poverty, poor nutrition and disease. Collectively, parasites of the trypanosomatid family infect 30 million people worldwide (~500 million live in endemic areas), and account for ~130K deaths annually. Existing treatments have developed little in the past 50 years, and suffer from toxicity, poor efficacy and resistance; the goal of this project is to develop lead drugs that will be suitable for entry into pre-clinical trials.
Glycolysis in axenically cultured T. cruzi, representing the intracellular pathogenic stage, is also essential for these parasites. {Engel, 1987} This project aims to discover and optimize selective inhibitors of the glycolytic enzyme pyruvate kinase (PYK) from Trypanosoma brucei, the parasite that causes sleeping sickness. […]
2 uL of TbPYK/substrate buffer (columns 1-3, 5-48) are dispensed into Greiner white solid bottom 1536-well assay plates; column 4 receives only TEA buffer as 0x TbPYK controls. […] Kinase-Glo Plus reagent is added (3 uL) and plates incubated for 10 minutes, before being transferred to a ViewLux high-throughput CCD imager (PerkinElmer) wherein single end-point measurements of luminescence are acquired using a clear filter. […]

Compound	outcome
O=c1[nH]c(=O)n([C@H]2C[C@@H](O)[C@@H](CO)O2)cc1C=CBr	inactive
CN[C@H](CC(C)C)C(=O)N[C@H]1C(=O)N[C@@H](CC(N)=O)C(=O)N[C@@H]2C(=O)N[C@H]3C(=O)N[C@H](C(=O)N[C@H](C(=O)O)c4cc(O)cc(O)c4-c4cc3ccc4O)[C@H](O)c3ccc(c(Cl)c3)Oc3cc2cc(c3O[C@@H]2O[C@H](CO)[C@@H](O)[C@H](O)[C@@H]2O[C@H]2C[C@](C)(N)[C@H](O)[C@H](C)O2)Oc2ccc(cc2Cl)[C@H]1O	inactive
COc1ccc2cc([S+]([O-])Cc3ncc(C)c(OC)c3C)nc2c1	inactive

biological target: Glucagon-like peptide 1 receptor (Homo sapiens) (UniProt P43220); assay: qHTS of GLP-1 Receptor Agonists: LOPAC Validation (AID 624148); conditions: GLP-1R agonist cell assay; series mostly up to 46.1 µM;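 further: luminescence from a luciferase reporter switched on by cAMP; higher luminescence signal means agonism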
Sequence (P43220 whole entry, looked up): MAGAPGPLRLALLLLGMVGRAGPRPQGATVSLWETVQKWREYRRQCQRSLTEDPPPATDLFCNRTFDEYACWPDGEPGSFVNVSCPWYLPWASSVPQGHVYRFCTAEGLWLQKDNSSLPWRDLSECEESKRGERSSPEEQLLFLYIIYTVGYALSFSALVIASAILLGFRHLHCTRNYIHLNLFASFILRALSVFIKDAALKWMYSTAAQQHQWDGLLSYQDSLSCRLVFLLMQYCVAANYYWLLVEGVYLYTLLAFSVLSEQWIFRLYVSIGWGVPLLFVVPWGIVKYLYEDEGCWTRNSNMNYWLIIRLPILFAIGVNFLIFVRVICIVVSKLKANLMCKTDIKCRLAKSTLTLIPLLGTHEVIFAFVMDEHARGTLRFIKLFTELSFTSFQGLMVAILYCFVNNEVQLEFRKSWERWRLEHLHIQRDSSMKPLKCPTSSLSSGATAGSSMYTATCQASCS
Method in brief: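 Agonism scored as increased luciferase luminescence driven by cAMP in HEK293 clones carrying GLP-1R. Cells settled 12 hours, received compound for 4-6 hr at 37 deg C, 5% CO2, and were read after 12 min detection reagent at RT.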

Compound	outcome
O=c1[nH]c(=O)n([C@H]2C[C@@H](O)[C@@H](CO)O2)cc1C=CBr	inactive
CN[C@H](CC(C)C)C(=O)N[C@H]1C(=O)N[C@@H](CC(N)=O)C(=O)N[C@@H]2C(=O)N[C@H]3C(=O)N[C@H](C(=O)N[C@H](C(=O)O)c4cc(O)cc(O)c4-c4cc3ccc4O)[C@H](O)c3ccc(c(Cl)c3)Oc3cc2cc(c3O[C@@H]2O[C@H](CO)[C@@H](O)[C@H](O)[C@@H]2O[C@H]2C[C@](C)(N)[C@H](O)[C@H](C)O2)Oc2ccc(cc2Cl)[C@H]1O	inactive
COc1ccc2cc([S+]([O-])Cc3ncc(C)c(OC)c3C)nc2c1	inactive

tested on: not listed separately; assay: qHTS of Nrf2 Activators: LOPAC Validation (AID 624149); conditions: Nrf2/ARE reporter cell assay; series mostly up to 46.1 µM
Method in brief: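 ARE reporter activation measured in AREc32 firefly luciferase cells after 24 hr compound exposure; Steady-Glo luminescence.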

Compound	outcome
O=c1[nH]c(=O)n([C@H]2C[C@@H](O)[C@@H](CO)O2)cc1C=CBr	inactive
CN[C@H](CC(C)C)C(=O)N[C@H]1C(=O)N[C@@H](CC(N)=O)C(=O)N[C@@H]2C(=O)N[C@H]3C(=O)N[C@H](C(=O)N[C@H](C(=O)O)c4cc(O)cc(O)c4-c4cc3ccc4O)[C@H](O)c3ccc(c(Cl)c3)Oc3cc2cc(c3O[C@@H]2O[C@H](CO)[C@@H](O)[C@H](O)[C@@H]2O[C@H]2C[C@](C)(N)[C@H](O)[C@H](C)O2)Oc2ccc(cc2Cl)[C@H]1O	inactive
COc1ccc2cc([S+]([O-])Cc3ncc(C)c(OC)c3C)nc2c1	inactive

tested on: not listed separately; assay: HTS Assay for Allosteric Antagonists of the Human D2 Dopamine Receptor: Hit Validation in HTRF (AID 624455); conditions: Cells stably expressing D1 dopamine receptor, inhibition mode; series mostly up to 46.1 µM;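 further: stable D1 dopamine receptor cell line scored for blocking the D1 response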
Method in brief: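 Signal from an HTRF read-out in D1-expressing stable cells gave hit activity as inhibition of the D1 response.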

Compound	outcome
O=c1[nH]c(=O)n([C@H]2C[C@@H](O)[C@@H](CO)O2)cc1C=CBr	inactive
CN[C@H](CC(C)C)C(=O)N[C@H]1C(=O)N[C@@H](CC(N)=O)C(=O)N[C@@H]2C(=O)N[C@H]3C(=O)N[C@H](C(=O)N[C@H](C(=O)O)c4cc(O)cc(O)c4-c4cc3ccc4O)[C@H](O)c3ccc(c(Cl)c3)Oc3cc2cc(c3O[C@@H]2O[C@H](CO)[C@@H](O)[C@H](O)[C@@H]2O[C@H]2C[C@](C)(N)[C@H](O)[C@H](C)O2)Oc2ccc(cc2Cl)[C@H]1O	inactive
COc1ccc2cc([S+]([O-])Cc3ncc(C)c(OC)c3C)nc2c1	inactive

tested on: not listed separately; assay: qHTS Assay for Identification of Small Molecule Agonists for NFkB Signaling Pathway. (AID 624478); conditions: NFkB pathway reporter cell assay, agonist mode, cells co-stimulated with 10 pM TNF alpha; series mostly up to 46.1 µM;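 further: compounds tested together with TNF alpha at its EC50 of 10 pM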
Method in brief: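 Cells carrying an NFkB response element-driven beta-lactamase gene are co-treated with compound and 10 pM TNF alpha for 5 h, and reporter activity is then read as 460 and 530 nm fluorescence.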

Compound	outcome
COc1cc2c(cc1OC)[C@@H]1C(=O)c3ccc4c(c3O[C@@H]1CO2)C=CC(C)(C)O4	inactive
COc1cc(C)c(Sc2cnc(NC(=O)c3ccc(CNC(C)C(C)(C)C)cc3)s2)cc1C(=O)N1CCN(C(C)=O)CC1 (configuration not stated)	inactive
N#Cc1ccc(COC[C@H]2O[C@@H](n3c(NCc4ccc(Cl)c(Cl)c4)nc4c(N)ncnc43)[C@@H](O)[C@@H]2O)cc1	inactive
Cn1c(Nc2ccc(C(F)(F)F)cc2)nc2cc(Oc3ccnc(-c4ncc(C(F)(F)F)[nH]4)c3)ccc21	inactive

tested on: not listed separately; assay: qHTS Assay for Identification of Small Molecule Antagonists for NFkB Signaling Pathway. (AID 624479; calls by dose curve; further: potency means the concentration at half of the fitted maximal effect); conditions: NFkB pathway reporter cell assay, antagonist mode; series mostly up to 38.3 µM

Compound	Potency
COc1cc2c(cc1OC)[C@@H]1C(=O)c3ccc4c(c3O[C@@H]1CO2)C=CC(C)(C)O4	inactive
COc1cc(C)c(Sc2cnc(NC(=O)c3ccc(CNC(C)C(C)(C)C)cc3)s2)cc1C(=O)N1CCN(C(C)=O)CC1 (configuration not stated)	26.6 µM (active)
Cn1c(Nc2ccc(C(F)(F)F)cc2)nc2cc(Oc3ccnc(-c4ncc(C(F)(F)F)[nH]4)c3)ccc21	1.33 µM (active)

Reference: PubChem BioAssay (NCATS)
